This passage reports potency estimated from few doses results from PMC11062922 (Nature Chemical Biology, 2023).

What all share (set-up): species or system human, MV4-11 + K-562 + COLO205 + SK-N-BE2 + OVCAR-8
One test concerns ADCK1. The settings on record: read-out: apparent Kd; compound concentrations: 100 nM and 1000 nM (sheet 'Samples'), CATDS: 9.92203055838001E-2; n = 1.
The subject of another test is AKT1. The settings on record: read-out: apparent Kd; compound concentrations: 100 nM and 1000 nM (sheet 'Samples'), CATDS: 2.85422229355832E-2; n = 1.
In a further test the test system is AKT2. The settings on record: read-out: apparent Kd; compound concentrations: 100 nM and 1000 nM (sheet 'Samples'), CATDS: 2.77493450407107E-2; n = 1.
Another test relates to CDC42BPG. The settings on record: read-out: apparent Kd; compound concentrations: 100 nM and 1000 nM (sheet 'Samples'), CATDS: 4.9906722196616002E-2; n = 1.
For the next test, the system named is CLK1. Conditions: read-out: apparent Kd; compound concentrations: 100 nM and 1000 nM (sheet 'Samples'), CATDS: 3.0057021324399399E-2; n = 1.
In another test the test system is CLK4. The settings on record: read-out: apparent Kd; compound concentrations: 100 nM and 1000 nM (sheet 'Samples'), CATDS: 3.6459308399585902E-2; n = 1.
Another test has as its system CSNK1A1. Conditions: read-out: apparent Kd; compound concentrations: 100 nM and 1000 nM (sheet 'Samples'), CATDS: 2.8495259280969999E-2; n = 1.
Another test deals with CSNK2A1;CSNK2A3. Conditions: read-out: apparent Kd; compound concentrations: 100 nM and 1000 nM (sheet 'Samples'), CATDS: 2.5783405582401799E-2; n = 1.
The next test has as its system HSP90AA1. The settings on record: read-out: apparent Kd; compound concentrations: 100 nM and 1000 nM (sheet 'Samples'), CATDS: 2.5840975218280202E-2; n = 1.
The next test deals with IARS. The settings on record: read-out: apparent Kd; compound concentrations: 100 nM and 1000 nM (sheet 'Samples'), CATDS: 2.4824684596515999E-2; n = 1.
A further test concerns ILK. The settings on record: read-out: apparent Kd; compound concentrations: 100 nM and 1000 nM (sheet 'Samples'), CATDS: 2.4595530906688499E-2; n = 1.
Another test concerns LATS1. The settings on record: read-out: apparent Kd; compound concentrations: 100 nM and 1000 nM (sheet 'Samples'), CATDS: 4.0745202540463502E-2; n = 1.
A further test relates to MAPK11. Conditions: read-out: apparent Kd; compound concentrations: 100 nM and 1000 nM (sheet 'Samples'), CATDS: 3.2120600016528701E-2; n = 1.
The test system of the next test is MAPK14. Conditions: read-out: apparent Kd; compound concentrations: 100 nM and 1000 nM (sheet 'Samples'), CATDS: 2.84299118528781E-2; n = 1.
The test system of the next test is MELK. The settings on record: read-out: apparent Kd; compound concentrations: 100 nM and 1000 nM (sheet 'Samples'), CATDS: 2.8403307321335999E-2; n = 1.
For the next test, the system named is PKN1. The settings on record: read-out: apparent Kd; compound concentrations: 100 nM and 1000 nM (sheet 'Samples'), CATDS: 3.7770198987071901E-2; n = 1.
A further test relates to PKN2. The settings on record: read-out: apparent Kd; compound concentrations: 100 nM and 1000 nM (sheet 'Samples'), CATDS: 2.64555223020508E-2; n = 1.
The subject of a further test is PRKACA. The settings on record: read-out: apparent Kd; compound concentrations: 100 nM and 1000 nM (sheet 'Samples'), CATDS: 4.8150008864783198E-2; n = 1.
The next test has as its system PRKACB. Conditions: read-out: apparent Kd; compound concentrations: 100 nM and 1000 nM (sheet 'Samples'), CATDS: 3.8489694396370601E-2; n = 1.
The test system of a further test is PRKCA. Conditions: read-out: apparent Kd; compound concentrations: 100 nM and 1000 nM (sheet 'Samples'), CATDS: 2.8417130340745399E-2; n = 1.
The subject of the next test is PRKCD. The settings on record: read-out: apparent Kd; compound concentrations: 100 nM and 1000 nM (sheet 'Samples'), CATDS: 2.7001587668499999E-2; n = 1.
Another test concerns PRKG1. Conditions: read-out: apparent Kd; compound concentrations: 100 nM and 1000 nM (sheet 'Samples'), CATDS: 5.7321528324025303E-2; n = 1.
For a further test, the system named is PYGL. The settings on record: read-out: apparent Kd; compound concentrations: 100 nM and 1000 nM (sheet 'Samples'), CATDS: 2.4948391152713498E-2; n = 1.
The next test concerns RIOK2. Conditions: read-out: apparent Kd; compound concentrations: 100 nM and 1000 nM (sheet 'Samples'), CATDS: 4.2618907121449799E-2; n = 1.
The test system of another test is ROCK1. Conditions: read-out: apparent Kd; compound concentrations: 100 nM and 1000 nM (sheet 'Samples'), CATDS: 5.0643849743389702E-2; n = 1.
Another test concerns ROCK2. The settings on record: read-out: apparent Kd; compound concentrations: 100 nM and 1000 nM (sheet 'Samples'), CATDS: 5.2344501044754001E-2; n = 1.
A further test deals with RPS6KB1. The settings on record: read-out: apparent Kd; compound concentrations: 100 nM and 1000 nM (sheet 'Samples'), CATDS: 2.7290145261830101E-2; n = 1.
For another test, the system named is SYK. The settings on record: read-out: apparent Kd; compound concentrations: 100 nM and 1000 nM (sheet 'Samples'), CATDS: 2.51844401612667E-2; n = 1.
The next test has as its system T1, T10.
T1 construct: gene NAT10
The settings on record: read-out: apparent Kd; compound concentrations: 100 nM and 1000 nM (sheet 'Samples'), CATDS: 2.6247989636004901E-2; n = 1.

The subject of the next test is ACVR2B. Conditions: read-out: apparent Kd, n = 1.
Another test concerns BCR. Conditions: read-out: apparent Kd; compound concentrations: 100 nM and 1000 nM (sheet 'Samples'), CATDS: 0.117591173693898; n = 1.
In the next test the test system is EPHA1. The settings on record: read-out: apparent Kd; compound concentrations: 100 nM and 1000 nM (sheet 'Samples'), CATDS: 0.1160485900451; n = 1.
The subject of another test is GAK. Conditions: read-out: apparent Kd; compound concentrations: 100 nM and 1000 nM (sheet 'Samples'), CATDS: 9.8647992016736893E-2; n = 1.
The subject of the next test is JAK2. The settings on record: read-out: apparent Kd; compound concentrations: 100 nM and 1000 nM (sheet 'Samples'), CATDS: 0.147380455866959; n = 1.
For the next test, the system named is RET. Conditions: read-out: apparent Kd; compound concentrations: 100 nM and 1000 nM (sheet 'Samples'), CATDS: 0.12743524996908201; n = 1.
Another test concerns RIPK2. Conditions: read-out: apparent Kd; compound concentrations: 100 nM and 1000 nM (sheet 'Samples'), CATDS: 0.19291932694362501; n = 1.
The subject of another test is RIPK3. Conditions: read-out: apparent Kd; compound concentrations: 100 nM and 1000 nM (sheet 'Samples'), CATDS: 8.1688105237549893E-2; n = 1.
The subject of a further test is SIK2. Conditions: read-out: apparent Kd; compound concentrations: 100 nM and 1000 nM (sheet 'Samples'), CATDS: 9.6722651513250199E-2; n = 1.
Another test relates to MAP3K1. Conditions: read-out: apparent Kd; compound concentrations:100 nM and 1000 nM (sheet 'Samples'); n = 1.
A further test deals with SLK. Conditions: read-out: apparent Kd; compound concentrations:100 nM and 1000 nM (sheet 'Samples'); n = 1.
A further test concerns STK10. The settings on record: read-out: apparent Kd; compound concentrations:100 nM and 1000 nM (sheet 'Samples'); n = 1.
A further test deals with ACVR1B. Conditions: read-out: apparent Kd; compound concentrations:100 nM and 1000 nM (sheet 'Samples'); n = 1.
A further test deals with PRKD2. Conditions: read-out: apparent Kd; compound concentrations:100 nM and 1000 nM (sheet 'Samples'); n = 1.
The test system of the next test is PRKD3. Conditions: read-out: apparent Kd; compound concentrations:100 nM and 1000 nM (sheet 'Samples'); n = 1.

Read-outs that look alike come from different tables or passages of the source.

On to `CN(C)CCNS(=O)(=O)c1ccc(-c2ccnc3[nH]ccc23)cc1` [GSK977620A], for which the potency estimated from few doses in the test on ADCK1 was 145 nM; in the test on AKT1, 1480 nM; with AKT2, 1600 nM; with CDC42BPG, 449 nM; with CLK1, 1300 nM; in the test with CLK4, 827 nM. For the same molecule, the potency estimated from few doses is 1490 nM with CSNK1A1; 1990 nM with CSNK2A1;CSNK2A3; 1980 nM in the test on HSP90AA1; 2250 nM in the test with IARS; 2330 nM with ILK; 658 nM in the test with LATS1. For the same molecule, the potency estimated from few doses is 1100 nM with MAPK11; 1500 nM with MAPK14; 1500 nM with MELK; 768 nM in the test with PKN1; 1840 nM with PKN2; 479 nM in the test on PRKACA. The potency estimated from few doses is 738 nM with PRKACB; 1500 nM in the test with PRKCA; 1730 nM in the test on PRKCD; 352 nM in the test with PRKG1; 2220 nM in the test with PYGL; 602 nM in the test with RIOK2. Moreover, the potency estimated from few doses was 437 nM with ROCK1; 412 nM in the test on ROCK2; 1680 nM with RPS6KB1; 2150 nM in the test on SYK; 1890 nM with T10.
With `Fc1cc(Cl)ccc1Nc1ccnc2cc(-c3ccc(CN4CCSCC4)o3)ccc12` [GW560106X], the potency estimated from few doses is 1650 nM in the test on ACVR2B (compound concentrations: 100 nM and 1000 nM (sheet 'Samples'), CATDS: 8.8140626462379107E-2); 830 nM in the test with BCR; 853 nM in the test with EPHA1; 1220 nM with GAK; 547 nM in the test on JAK2; 710 nM in the test with RET. The potency estimated from few doses with RIPK2 was 357 nM; in the test on RIPK3, 2080 nM; in the test on SIK2 it was 1290 nM.
As to `C[C@@H](Oc1cc(-n2cnc3cc(-c4ccnc(N5CCN(C)CC5)c4)ccc32)sc1C(N)=O)c1ccccc1Cl` [GSK641502A], the potency estimated from few doses in the test on ACVR2B (compound concentrations:100 nM and 1000 nM (sheet 'Samples')) is 732 nM; with MAP3K1, 603 nM; in the test with SLK, 1940 nM; in the test on STK10, 1120 nM.
Take `Cc1cccc(-c2cc(Nc3ccncc3)c3ccccc3n2)n1` [GSK223675A]: the figures for the potency estimated from few doses in the test with ACVR1B, with PRKD2 and in the test with PRKD3 were 21.7 nM, 293 nM and 590 nM, respectively.
